The values below come from PubChem BioAssay.

Assay [1] deals with Wnt5a (protein binding on small-molecule microarray). Description: Wnt5a binders on small-molecule microarray, primary screen, biophysical, 635/667 nm fluorescence (AID 1142).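 Also: fluorescence read at 667 nm with signal to noise per printed feature.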 The conditions noted are these: 635 nm fluorescence, higher = more signal.
Assay [2] in a line: cell viability in Huh7 cells, primary screen, cytotoxicity control for HCV replication inhibitor project, CellTiter-Glo luminescence, basal, 48 h (AID 1143).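 Also: Huh7 hepatoma cells carrying a hepatitis C replication reporter with no stimulus; test concentration not given here.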 The note with it: Huh7 HCV replicon, higher = more signal, called active from +8 up or from −8 down. Background: Cellular ATP, detected with luciferase, serves as a proxy for viable cell number.
Assay [3] is described as follows: CREB reporter modulators without forskolin, primary screen, cell-based, PC12, CRE-LacZ reporter, unstimulated (AID 1145). The note with it: no forskolin, luminescence, 4.5 h, higher = more signal, called active from +8 up or from −8 down.
A short description of assay [4]: CREB reporter modulators under forskolin, primary screen, cell-based, PC12, CRE-LacZ reporter, forskolin-stimulated (AID 1146).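 Also: PC12 cells with 6xCRE LacZ reporter stimulated by forskolin 10 µM; beta-galactosidase reporter signal reflecting CREB driven transcription.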 The note with it: luminescence, 4.5 h, higher = more signal, called active from +8 up or from −8 down.
For assay [5], the target named is Streptavidin (Streptomyces avidinii) (UniProt P22629). Description: streptavidin binders on small-molecule microarray, primary screen, artefact control for SMM compound annotation, biophysical, 635/667 nm fluorescence (AID 1147).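 Also: signal reflects streptavidin binding to arrayed compounds as a control protein.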 The note with it: streptavidin binding, higher = more signal.
A short description of assay [6]: small-molecule binders of probe aInhba, primary screen, biochemical, small-molecule microarray, 635/667 nm fluorescence (AID 1148).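 Also: score merges 667nm spot fluorescence with signal-to-noise for antibody binding to printed compounds.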 The conditions noted are these: higher = more signal.
Assay [7] concerns the target Torsin-1A (Homo sapiens) (UniProt O14656). Description: torsin A binders from cell lysate, primary screen, small-molecule microarray, wild-type, 635/667 nm (AID 1149). The conditions noted are these: COS7 hTOR1A-WT lysate, 635 nm fluorescence, higher = more signal.
The target is the same in assay [8]. Description: small-molecule binders of mutant TOR1A in lysate, primary screen, cell lysate, small-molecule microarray, COS7 lysate, 635/667 nm fluorescence (AID 1150).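 Also: score pools 667 nm emission and signal to noise measuring lysate protein binding.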 The conditions noted are these: COS7 hTOR1A mutant lysate, 635 nm fluorescence, higher = more signal.
Assay [9] relates to Sonic hedgehog protein (Shh). Description: small-molecule binders of Shh protein, primary screen, biochemical, small-molecule microarray, 635/667 nm fluorescence (AID 1151).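 Also: Shh protein binding to compounds spotted on small-molecule microarray slides; score combines spot fluorescence intensity with signal-to-noise across triplicate slides.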 The note with it: small-molecule microarray binding, 635 nm fluorescence; higher = more signal.

Active and inactive are the calls of the source.

Sequence of Streptavidin (Streptomyces avidinii) (P22629 whole entry, looked up): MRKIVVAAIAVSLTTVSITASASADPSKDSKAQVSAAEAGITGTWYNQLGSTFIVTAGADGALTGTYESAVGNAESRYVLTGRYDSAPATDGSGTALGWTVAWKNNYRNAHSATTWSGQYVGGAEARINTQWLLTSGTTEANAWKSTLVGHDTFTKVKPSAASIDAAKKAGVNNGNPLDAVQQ
Sequence of Torsin-1A (Homo sapiens) (O14656 whole entry, looked up): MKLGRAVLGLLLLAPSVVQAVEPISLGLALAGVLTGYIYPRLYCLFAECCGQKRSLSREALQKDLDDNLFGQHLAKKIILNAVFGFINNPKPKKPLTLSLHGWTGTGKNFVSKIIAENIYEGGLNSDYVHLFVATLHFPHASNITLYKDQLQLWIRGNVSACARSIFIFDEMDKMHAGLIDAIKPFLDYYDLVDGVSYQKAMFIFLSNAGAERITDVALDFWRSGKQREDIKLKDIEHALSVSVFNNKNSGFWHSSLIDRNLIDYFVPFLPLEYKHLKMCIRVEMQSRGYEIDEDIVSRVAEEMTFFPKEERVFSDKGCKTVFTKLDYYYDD

Consider `C=C(CCCC)C(=O)CC[C@@H](OC(=O)c1cccnc1)c1cccc(OCCO)c1`, for which the composite z-score in assay [1] is 0.38; in assay [5], -0.0743; in assay [6], -0.0762; with Torsin-1A (Homo sapiens) [7] it was 1.08; in the assay with Torsin-1A (Homo sapiens) [8], 0.0906; in [9], 1.17. For the same compound, the z-score in assay [2] was -1.85 (inactive); in [3], 17.7 (active); in [4] it was -0.315 (inactive).
As for `CCC(=O)[C@]12O[C@@]3([C@@H]4C(=O)OCC[C@@H]41)N(CC)C(C)=C(C(=O)OC)[C@@H](c1ccccc1)N3C2=O`, the composite z-score in assay [1] was -0.0488; in [5], -0.194; in assay [6], -0.283; with Torsin-1A (Homo sapiens) [7], -0.0028; in the assay with Torsin-1A (Homo sapiens) [8], -0.063; in assay [9] it was 1.92. Moreover, the z-score is -3.62 (inactive) in assay [2], -0.0708 (inactive) in [3] and -1.58 (inactive) in assay [4].
For the compound `C[N+](C)(C)CCCCNC(=O)[C@@H]1C[C@@H]2C(=O)N3CCC[C@H]3C(=O)N2[C@@H]1c1cccc(OCCO)c1`, the composite z-score in assay [1] was 0.256; in assay [5], -0.315; in assay [6] it was -0.128; with Torsin-1A (Homo sapiens) [7], 0.725; with Torsin-1A (Homo sapiens) [8] it was 1.03; in [9], 1.84. The z-score in assay [2] was -3.3 (inactive); in assay [3], -0.671 (inactive); in assay [4], -1.62 (inactive).
Turning to `CCCNC(=O)[C@@H]1c2ccccc2C(=O)N(Cc2cc(F)cc(C(F)(F)F)c2)[C@H]1c1ccc(CO)cc1`, the composite z-score stood at 0.411 in [1]; 0.568 in assay [5]; 0.157 in assay [6]; 0.528 with Torsin-1A (Homo sapiens) [7]; 0.457 with Torsin-1A (Homo sapiens) [8]; 1.93 in assay [9]. The results for the z-score in assay [2], in assay [3] and in assay [4] were -2.08 (inactive), -0.529 (inactive) and -1.53 (inactive), respectively.
For the compound `C=CCNC(=O)[C@H]1[C@@H]2C(=O)O[C@@H](c3ccccc3)[C@@H](c3ccccc3)N2[C@@H](c2ccc(O)cc2)[C@]12C(=O)Nc1ccc(C#CCNC(N)=O)cc12`, the composite z-score in assay [1] is -0.261; in [5] it was -0.96; in assay [6], 0.468; with Torsin-1A (Homo sapiens) [7], -0.109; in the assay with Torsin-1A (Homo sapiens) [8], 0.0926; in [9], 0.103. Besides, the results for the z-score in [2], in assay [3] and in [4] were -0.23 (inactive), -0.594 (inactive) and -0.759 (inactive), respectively.
In the case of `COc1ccc(CCNC(=O)[C@@]2(c3ccc([N+](=O)[O-])cc3)CC(=O)N(C(C)C)[C@@H]2c2ccc(CO)cc2)cc1`, the composite z-score in assay [1] is -0.326; in assay [5] it was -0.698; in [6], -0.255; with Torsin-1A (Homo sapiens) [7] it was -1.09; with Torsin-1A (Homo sapiens) [8] it was -0.87; in assay [9], -0.775. Also, the z-score in assay [2] was -3.13 (inactive); in assay [3], 0.0909 (inactive); in [4], -1.25 (inactive).
Consider `CO[C@@H]1COC(=O)[C@H](C)NC(=O)CC=C[C@@H](C)[C@H](OC)COC(=O)[C@H](C)NC(=O)CC=C[C@H]1C`, for which the composite z-score in assay [1] is 0.151; in assay [5], 1.17; in assay [6] it was 0.0659; in the assay with Torsin-1A (Homo sapiens) [7], 0.678; with Torsin-1A (Homo sapiens) [8] it was -0.0045; in [9] it was 0.622. Moreover, the z-score is -0.164 (inactive) in [2], -0.205 (inactive) in assay [3] and -0.759 (inactive) in [4].
For the compound `CC(=O)NCCCC[C@@H]1NC(=O)[C@@H]2C[C@H](C(=O)NCCCCCNC(=O)CS)[C@H](c3ccc(O)cc3)N2C1=O`, the composite z-score in assay [1] is 0.443; in assay [5] it was -0.654; in assay [6], -0.179; with Torsin-1A (Homo sapiens) [7], 0.0918; in the assay with Torsin-1A (Homo sapiens) [8], 0.324; in assay [9], 1.49. Moreover, the z-score is -1.62 (inactive) in assay [2], -0.134 (inactive) in [3] and -1.45 (inactive) in assay [4].
With `CCCNC(=O)[C@@]1(Sc2ccc(C)cc2)CC(=O)N(Cc2ccccc2Cl)[C@@H]1c1ccc(CO)cc1`, the composite z-score in assay [1] worked out at 0.222; in [5], 0.124; in assay [6], 0.0925; with Torsin-1A (Homo sapiens) [7], 0.369; in the assay with Torsin-1A (Homo sapiens) [8], 0.17; in assay [9] it was 1.86. In addition, the z-score in assay [2] is -6.06 (inactive); in [3], 0.443 (inactive); in assay [4] it was -1.43 (inactive).
Turning to `C=CCN1C(=O)[C@@]2(O[C@@H](CCn3cc([C@H](O)c4ccccc4)nn3)[C@H]([Si](C)(C)c3ccc(OC)cc3)[C@H]2C)c2cc(N3CCOC3=O)ccc21`, the composite z-score is -0.0882 in assay [1]; -0.349 in assay [5]; -0.157 in assay [6]; 0.0712 with Torsin-1A (Homo sapiens) [7]; 0.557 with Torsin-1A (Homo sapiens) [8]; 0.185 in [9]. Further, the z-score is -6.15 (inactive) in assay [2], 8.19 (active) in assay [3] and -1.73 (inactive) in assay [4].
As for `CCCCO[C@H]1C[C@H]2C(Br)=C[C@@]1(CO)C(=O)[C@]21CO1`, the composite z-score in assay [1] is -0.112; in assay [5], -0.0819; in assay [6], 0.0714; with Torsin-1A (Homo sapiens) [7], 0.0005; with Torsin-1A (Homo sapiens) [8] it was 0.281; in [9] it was 0.536. Also, the results for the z-score in assay [2], in [3] and in assay [4] were -0.483 (inactive), 0.577 (inactive) and -0.67 (inactive), respectively.
For the compound `CCOC(=O)C[C@H]1[C@H](OC(=O)c2cc3ccccc3oc2=O)[C@@H](NC(=O)c2ccc3ccccc3c2)c2cc(OCCCO)ccc2N1C(=O)c1ccc2ccccc2n1`, the composite z-score in assay [1] worked out at 0.338; in [5], 0.895; in assay [6] it was 0.0497; in the assay with Torsin-1A (Homo sapiens) [7] it was 0.419; with Torsin-1A (Homo sapiens) [8], 0.268; in assay [9] it was 0.43. Moreover, the results for the z-score in assay [2], in assay [3] and in assay [4] were -0.574 (inactive), 9.89 (active) and -2.03 (inactive), respectively.
